Source: PubChem (several laboratories)
Sa ugtP lethal – compounds lethal to S. aureus RN4220 ugtP deletion mutant. OD600 growth, 16 h. growth inhibition, % (concentration not given with the values). actives 0.54% (n = 330,000). AID 1259309; in the data active = growth inhibition above about 68%;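 note: plate controls were untreated wells for no effect and antibiotic for full effect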
PrPC TRFRET – inhibitors of human cell surface prion protein PrPC | P04156 | TR-FRET read-out | inhibition, % at 13.8 µM | actives 0.43% (n = 370,000); in the data active = inhibition above about 24%; note: 0% = median of the test wells and 100% = reference compound wells
BJeLR viability – kills HRASV12-expressing BJeLR cells; BJeLR (HRASV12) viability, CellTiter-Glo ATP luminescence, 48 h; inhibition, % (test concentration not listed); actives 0.17% (n = 300,000); in the data active = inhibition above about 50%
RN4220 kill – kills Staphylococcus aureus RN4220; actives 0.33% (n = 330,000); AID 1259311; S. aureus RN4220 growth, OD600, 16 h; inhibition, % (test concentration not listed); in the data active = inhibition above about 85%;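 note: plate controls were untreated cells for no effect and reference antibiotic for full effect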
The depositor's hits bear a star. A selection: hits, their analogues and other compounds. The true share with any hit is near 0.95%.

How did CN(C)S(=O)(=O)c1cccc(NC(=S)Nc2ccc(Cl)cc2Cl)c1 do in these assays?
Sa ugtP lethal: -16; PrPC TRFRET: -2; BJeLR viability: -4; RN4220 kill: 8

Results for O=C(c1ccco1)N1CCN(C(=O)C2CCCO2)CC1 (configuration not stated) ?
Sa ugtP lethal: -4; PrPC TRFRET: 6; BJeLR viability: 8; RN4220 kill: 5

How did O=C1c2ccccc2C(=O)c2c1oc(C(F)(F)F)c2C(=O)c1ccccc1 do in these assays?
Sa ugtP lethal: 79*; PrPC TRFRET: -4; BJeLR viability: 5; RN4220 kill: 94*

Results for Oc1cccc(C=Nn2c(C3CCCCC3)n[nH]c2=S)c1 ?
Sa ugtP lethal: -9; RN4220 kill: 4

What do the screens show for `NCCNC(=O)c1c(O)c2cccc3c2n(c1=O)CCC3`?
Sa ugtP lethal: -3; PrPC TRFRET: 15; BJeLR viability: -5; RN4220 kill: 0

What do the screens show for `Cc1ccc(-c2cc(C(=O)NCCCN3CCOCC3)c3ccc(Cl)c(C)c3n2)cc1`?
Sa ugtP lethal: -17; PrPC TRFRET: 0; BJeLR viability: 2; RN4220 kill: -5

Results for COc1cccc(N2CCN(C(=O)c3ccc(CS(=O)c4ccc(C)cc4)o3)CC2)c1 (configuration not stated) ?
PrPC TRFRET: 15; BJeLR viability: 52*

Results for O=C1NCC(CC2CCCCC2)N(CC2CCCCC2)C1=O (configuration not stated) ?
Sa ugtP lethal: 3; RN4220 kill: 6

Results for Cc1cccc[n+]1CCCCCCCCCC[n+]1ccccc1C ?
Sa ugtP lethal: 9; PrPC TRFRET: 3; BJeLR viability: -3; RN4220 kill: 5

Results for CS(=O)(=O)N1CCN(c2ccc(NC(=S)NC(=O)c3ccc4c(c3)OCO4)cc2)CC1 ?
Sa ugtP lethal: 93*; PrPC TRFRET: 8; BJeLR viability: -1; RN4220 kill: 7

How did CC[C@@H](C)[C@@H]1CN([C@@H](CN2CCC[C@H]2CN2C(N)=NC[C@H]2C(C)C)C(C)C)C(=N)N1CCCC1CCCC1 do in these assays?
Sa ugtP lethal: 100*; PrPC TRFRET: -8; RN4220 kill: 94*

What do the screens show for `Cc1ccc(/C=N/NC(=O)c2n[nH]c3c2CCCC3)cc1`?
PrPC TRFRET: 8; BJeLR viability: 60*

What do the screens show for `CCOC(=O)c1sc(S(C)(=O)=O)c2c1CC(C)(C)CC2=NO`?
Sa ugtP lethal: 11; RN4220 kill: 4

Results for O=C(c1ccc(CS(=O)Cc2cccc(Cl)c2)o1)N1CCN(C2CCCCC2)CC1 (configuration not stated) ?
Sa ugtP lethal: 95*; PrPC TRFRET: 3; BJeLR viability: -19; RN4220 kill: -3

How did CC(=O)C(=NNc1ccc(Cl)cc1Cl)Sc1cccc2cccnc12 do in these assays?
Sa ugtP lethal: 85*; RN4220 kill: 6

Results for CCCCCCCCCCS(=O)(=O)N/N=C/c1ccccc1OC ?
PrPC TRFRET: -6; BJeLR viability: -1

Results for Nc1ccccc1C=NN=Cc1ccccc1N ?
Sa ugtP lethal: 22; RN4220 kill: 2

Results for c1ccc(-c2noc(-c3ccccc3-c3ccccc3)n2)cc1 ?
Sa ugtP lethal: 95*; PrPC TRFRET: -5; BJeLR viability: -15; RN4220 kill: -9

Results for CCN1CC2C3C(=O)N(Cc4ccccc4)C(=O)C3[C@](C)(C1=O)N2C(=O)c1ccc(Cl)cc1 (some centres not stated) ?
Sa ugtP lethal: -1; RN4220 kill: 8

Results for CCN(CC)c1ccc(/C=N/NC(=O)c2cccc(S(=O)(=O)Nc3ccccc3OC)c2)c(O)c1 ?
PrPC TRFRET: 21; BJeLR viability: 60*

How did C=C(C)C1CC=C(C)C(=NNC(=O)c2cccs2)C1 (configuration not stated) do in these assays?
Sa ugtP lethal: -11; RN4220 kill: 0

Results for COC(=O)C1=C(C)N(c2ccc(C)c(C)c2)/C(=C/c2ccc(O)cc2)C1=O ?
Sa ugtP lethal: 91*; PrPC TRFRET: 5; BJeLR viability: -6; RN4220 kill: 93*

Results for C=CCNC(=S)N1CCN(c2cc3c(cc2F)c(=O)c(C(=O)O)cn3CC)CC1 ?
Sa ugtP lethal: 99*; PrPC TRFRET: 3; BJeLR viability: 9; RN4220 kill: 98*

How did Oc1ccc(/C=N/Nc2ccnc3cc(Cl)ccc23)c(O)c1O do in these assays?
PrPC TRFRET: -4; BJeLR viability: 1
